Results published in PubChem BioAssay (NCATS).
Records with an inconclusive call do not appear. Where a call stands in place of a potency, no number is given. Activity calls are given as the source filed them. Unless noted, calls come from the whole dose curve; as a rule, active = well fitted curve in the direction sought with a large enough effect; inconclusive = small, poorly fitted or top-dose-only effect, or another doubt; inactive = no such curve, though single readings can be large; an effect the other way counts as inactive or inconclusive.

How the values were obtained:
[1] = biological target: Tumor susceptibility gene 101 protein (Homo sapiens) (UniProt Q99816); assay: qHTS Validation Assay for Iinhibitors of HIV-1 Budding by Blocking the Interaction of PTAP/TSG101 (AID 485342; calls by dose curve)
In short: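 Tsg101 binding domain (10 uM final) in pH 7.5 HEPES/NaCl/Tween 20/EDTA/TCEP buffer was mixed with pin-transferred compounds, then FITC-labeled PTAP peptide (50 nM final) was added; after 20 min at r.t., fluorescence polarization was read.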

[2] = qHTS Validation Assay to Find Inhibitors of Chronic Active B-Cell Receptor Signaling (AID 485345; active = well fitted curve in the direction sought with a large enough effect in the main read-out, with a control signal flat, not every such curve was filed as active)
In short: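 TMD8 ABC-DLBCL cells with dox-inducible green luciferase–IκBα fusion and red native luciferase; compounds 46 uM–3 nM, 4 h at 37C with doxycycline in 0.5% FBS IMDM. Green/red ratio normalized to basal and 10 uM MG-132.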

[3] = Quantitative high throughput screen for delayed death inhibitors of the malarial parasite plastid, 96 hour incubation (AID 488745);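 note: luciferase-expressing P. falciparum in erythrocytes at 2% hematocrit and 0.1% parasitemia; series mostly up to about 29 µM; nearly all actives have a fitted effect of over 70% in size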
In short: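 Infected erythrocytes were added to compound in Albumax-supplemented RPMI 1640 at 0.1% parasitemia and 2% hematocrit (final), incubated 96 h at 37 C under 5% CO2, then luciferase reagent was added and luminescence measured.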

[4] = Quantitative high throughput screen for delayed death inhibitors of the malarial parasite plastid, 48 hour incubation (AID 488752); note: nearly all actives have a fitted effect of over 65% in size
In short: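 Readout is firefly luciferase luminescence from a reporter integrated into the parasite genome, with lower signal taken as inhibited growth. Infected red cells (0.1% parasitemia, 2% hematocrit final) are cultured with compound for one 48 h cycle at 37 C.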

[5] = biological target: Thioredoxin reductase 1, cytoplasmic (Rattus norvegicus) (UniProt O89049); assay: qHTS Assay for Substrates of Mammalian Selenoprotein Thioredoxin Reductase 1 (TrxR1) (AID 488772);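 note: NADPH fluorescence in the first read after selenite addition and not the 8 min delta; series mostly up to about 57 µM; a drop in NADPH fluorescence below the no-compound background marks a TrxR1 substrate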
In short: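 Quantitative HTS in Tris-HCl buffer at pH 7.5 with EDTA and Tween-20, using rat TrxR1, 400 uM NADPH and 400 uM selenite (final). A fall in initial NADPH fluorescence relative to background marked substrate behaviour.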

[6] = biological target: Thioredoxin reductase 1, cytoplasmic (Rattus norvegicus) (UniProt O89049); assay: qHTS Assay for Inhibitors of Mammalian Selenoprotein Thioredoxin Reductase 1 (TrxR1) (AID 488773);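 note: drop in NADPH fluorescence over an 8 min run after selenite addition; series mostly up to about 57 µM; nearly all actives have a fitted effect of over 40% in size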
In short: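 Steps: enzyme (90 nM) plus NADPH (400 uM final), 5 min at ~22 deg C; compound added, 15 min; selenite (400 uM final) added; fluorescence followed for 8 min. Concentration-response curves derived from the normalized delta values.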

[7] = biological target: M-phase phosphoprotein 8 (Homo sapiens) (UniProt Q99549); assay: qHTS Validation Assay for Inhibitors for MPP8 Chromodomain Interactions with Methylated Histone Tails (AID 488949);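 note: AlphaScreen signal from MPP8 chromodomain bound to biotinylated H3K9me3 peptide; top concentration of the series differs between compounds; nearly all actives have a fitted effect of over 55% in size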
In short: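 MPP8 (50 nM) was preincubated with biotinylated H3(1-18)K9me3 peptide (50 nM) in PBS pH 7.4, 0.01% Tween-20 for 30 min at room temperature, then with compounds for 30 min; binding was detected by AlphaScreen.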

[8] = biological target: Chromobox protein homolog 1 (Homo sapiens) (UniProt P83916); assay: qHTS Validation Assay for Inhibitors of HP1-beta Chromodomain Interactions with Methylated Histone Tails (AID 488953);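 note: loss of AlphaScreen luminescence from HP1-beta binding biotinylated H3K9me3 peptide; series mostly up to about 110 µM; nearly all actives have a fitted effect of over 50% in size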
In short: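 50 nM HP1-beta + 50 nM biotin-H3(1-18)K9me3, PBS pH 7.4, 0.01% Tween-20, 30 min RT; compound added, 30 min RT; AlphaScreen beads 10 ug/mL final, 30 min dark; luminescence read.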

[9] = biological target: Methanococcus maripaludis chaperonin (MmCpn) (UniProt Q6LX38); assay: High-Throughput Screening for Modulators of Cytosolic Chaperonin Activity: MmCpn Primary Screen (AID 488978);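 note: 50 nM MmCpn enzyme hydrolysing 30 µM ATP at 37 °C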
Sequence of Methanococcus maripaludis chaperonin (MmCpn) (Q6LX38 1-543): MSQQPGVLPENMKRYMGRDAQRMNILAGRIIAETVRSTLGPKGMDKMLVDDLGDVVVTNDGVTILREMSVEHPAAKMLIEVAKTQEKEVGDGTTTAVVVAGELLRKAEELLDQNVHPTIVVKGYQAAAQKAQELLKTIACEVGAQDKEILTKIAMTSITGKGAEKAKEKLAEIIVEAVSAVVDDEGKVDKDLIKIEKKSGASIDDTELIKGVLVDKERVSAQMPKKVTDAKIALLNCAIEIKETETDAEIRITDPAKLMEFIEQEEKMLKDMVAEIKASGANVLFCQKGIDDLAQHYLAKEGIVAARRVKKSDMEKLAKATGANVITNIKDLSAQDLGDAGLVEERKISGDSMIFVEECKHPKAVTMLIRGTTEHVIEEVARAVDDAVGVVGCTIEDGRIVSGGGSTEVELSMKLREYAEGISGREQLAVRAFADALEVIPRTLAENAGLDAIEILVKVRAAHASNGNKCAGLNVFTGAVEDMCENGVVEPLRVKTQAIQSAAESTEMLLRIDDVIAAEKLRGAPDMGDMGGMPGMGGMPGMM
In short: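 MmCpn (50 nM final) was preincubated with compound 5 min at RT, then 30 uM ATP (final) was added and the reaction ran 10 min at 37C. ADP produced was detected by Transcreener HTRF (ex 320 nm; em 590/665 nm).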

[10] = biological target: Transient receptor potential cation channel subfamily V member 1 (Homo sapiens) (UniProt Q8NER1); assay: HTS Assay for Compounds that Act as Enhancers of the Vanilloid Receptor 1 (AID 488979)
Sequence of Transient receptor potential cation channel subfamily V member 1 (Homo sapiens) (Q8NER1 whole entry, looked up): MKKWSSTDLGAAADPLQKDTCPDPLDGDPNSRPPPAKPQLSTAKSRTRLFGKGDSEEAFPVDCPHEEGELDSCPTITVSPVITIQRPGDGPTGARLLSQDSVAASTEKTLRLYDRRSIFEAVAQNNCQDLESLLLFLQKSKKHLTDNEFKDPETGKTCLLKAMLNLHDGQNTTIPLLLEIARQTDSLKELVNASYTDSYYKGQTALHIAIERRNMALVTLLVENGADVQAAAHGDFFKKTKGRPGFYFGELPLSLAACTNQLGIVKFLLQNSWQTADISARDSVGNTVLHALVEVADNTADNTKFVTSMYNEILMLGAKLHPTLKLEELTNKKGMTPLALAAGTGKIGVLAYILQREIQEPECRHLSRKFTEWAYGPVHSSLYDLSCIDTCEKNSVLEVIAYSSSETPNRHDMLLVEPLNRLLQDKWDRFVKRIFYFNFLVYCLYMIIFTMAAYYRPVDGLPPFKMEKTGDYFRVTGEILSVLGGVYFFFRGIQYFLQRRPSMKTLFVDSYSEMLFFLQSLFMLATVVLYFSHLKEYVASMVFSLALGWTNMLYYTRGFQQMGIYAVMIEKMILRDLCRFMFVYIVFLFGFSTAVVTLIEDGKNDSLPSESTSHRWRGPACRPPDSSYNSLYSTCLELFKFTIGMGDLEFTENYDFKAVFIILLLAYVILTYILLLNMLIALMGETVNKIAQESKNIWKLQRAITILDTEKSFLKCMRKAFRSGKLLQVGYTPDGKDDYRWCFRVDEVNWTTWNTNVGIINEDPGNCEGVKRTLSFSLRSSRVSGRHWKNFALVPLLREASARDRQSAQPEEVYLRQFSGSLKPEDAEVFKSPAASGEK
In short: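 TRPV1-expressing cells loaded with Fluo-8 calcium dye; compounds added and calcium influx read kinetically for 3 min (agonist phase), then capsaicin at EC20 added and read 2 min more for enhancement. Fluorescence ex 480/em 520 nm.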

[11] = biological target: Thyrotropin receptor (Homo sapiens) (UniProt P16473); assay: qHTS Assay for Antagonists of the Thyroid Stimulating Hormone Receptor (AID 488980); note: series mostly up to about 58 µM
Sequence of Thyrotropin receptor (Homo sapiens) (P16473 whole entry, looked up): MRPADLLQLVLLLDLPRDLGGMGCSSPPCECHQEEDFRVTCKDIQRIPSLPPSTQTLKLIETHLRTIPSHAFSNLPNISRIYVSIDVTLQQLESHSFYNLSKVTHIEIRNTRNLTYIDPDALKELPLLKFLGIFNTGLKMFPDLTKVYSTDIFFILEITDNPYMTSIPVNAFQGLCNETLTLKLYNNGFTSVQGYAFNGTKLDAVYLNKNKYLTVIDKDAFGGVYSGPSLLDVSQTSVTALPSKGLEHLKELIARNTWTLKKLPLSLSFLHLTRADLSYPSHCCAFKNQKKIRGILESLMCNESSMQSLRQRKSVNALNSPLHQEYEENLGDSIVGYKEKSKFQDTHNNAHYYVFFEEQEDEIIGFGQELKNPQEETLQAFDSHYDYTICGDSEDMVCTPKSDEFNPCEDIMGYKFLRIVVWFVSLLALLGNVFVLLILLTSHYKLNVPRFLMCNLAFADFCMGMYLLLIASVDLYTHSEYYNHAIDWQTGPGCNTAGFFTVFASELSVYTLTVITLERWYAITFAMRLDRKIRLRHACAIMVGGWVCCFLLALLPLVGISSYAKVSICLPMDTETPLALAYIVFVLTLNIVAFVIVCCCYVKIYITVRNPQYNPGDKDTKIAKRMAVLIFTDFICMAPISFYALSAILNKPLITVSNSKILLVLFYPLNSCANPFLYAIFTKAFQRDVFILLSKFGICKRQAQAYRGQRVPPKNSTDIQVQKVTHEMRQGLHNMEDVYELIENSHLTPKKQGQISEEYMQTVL
In short: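 HEK293 cells transfected with human TSHR, suspended in HEPES-buffered HBSS with 70 uM RO 20-1724, were treated with compounds plus TSH at EC80 (4 nM final). cAMP was measured by competitive HTRF (cryptate anti-cAMP antibody, cAMP-d2 acceptor).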

[12] = biological target: D(1A) dopamine receptor (Homo sapiens) (UniProt P21728); assay: HTS Assay for Allosteric Agonists of the Human D1 Dopamine Receptor: Primary Screen for Agonists (AID 488981)
Sequence of D(1A) dopamine receptor (Homo sapiens) (P21728 whole entry, looked up): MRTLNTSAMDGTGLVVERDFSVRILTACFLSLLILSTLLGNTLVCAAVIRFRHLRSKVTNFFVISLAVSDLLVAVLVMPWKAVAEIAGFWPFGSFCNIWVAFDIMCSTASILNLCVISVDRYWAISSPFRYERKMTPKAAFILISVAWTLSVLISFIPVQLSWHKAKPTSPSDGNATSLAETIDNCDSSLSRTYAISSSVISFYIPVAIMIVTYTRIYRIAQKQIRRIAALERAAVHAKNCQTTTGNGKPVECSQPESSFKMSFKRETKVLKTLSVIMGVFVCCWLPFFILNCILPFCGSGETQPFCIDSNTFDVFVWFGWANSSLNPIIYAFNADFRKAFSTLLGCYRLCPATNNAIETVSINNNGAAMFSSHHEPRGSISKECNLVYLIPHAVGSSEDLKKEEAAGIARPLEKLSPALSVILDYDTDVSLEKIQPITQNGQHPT
In short: (§1)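 Tetracycline-induced HEK293 T-REx cells force-coupled to calcium signalling were incubated overnight at 30 C and dye-loaded at room temperature. Calcium flux over 180 s after compound addition flagged agonists; a further 180 s read after EC20 dopamine flagged potentiators.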

[13] = biological target: D(1A) dopamine receptor (Homo sapiens) (UniProt P21728); assay: HTS Assay for Allosteric Agonists of the Human D1 Dopamine Receptor: Primary Screen for Potentiators (AID 488982)
In short: as §1

[14] = biological target: D(1A) dopamine receptor (Homo sapiens) (UniProt P21728); assay: HTS Assay for Allosteric Agonists of the Human D1 Dopamine Receptor: Primary Screen for Antagonists (AID 488983);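 note: calcium flux response to an EC80 dopamine challenge measured with no-wash dye; nearly all actives have a fitted effect of over 65% in size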
In short: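 Cells are induced with tetracycline and incubated overnight at 30 C, then loaded with calcium dye for 30 to 90 minutes at room temperature. Compound addition is followed by a 180 s read, then an EC80 dopamine addition and another 180 s read.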

[15] = Validation screen for small molecules that induce genotoxicity in human embryonic kidney (HEK293T) cells expressing luciferase-tagged ELG1 (AID 493106)
In short: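 Luminescence from an ELG1-luciferase fusion serves as the read-out, rising when genetic stress elevates ELG1 protein. HEK293T reporter cells (2,000 per well) received 23 nL compound, incubated 16 hr at 37 °C, then ONE-Glo for 30 min at room temperature.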

[16] = biological target: ATPase family AAA domain-containing protein 5 (Homo sapiens) (UniProt Q96QE3); assay: Validation screen for small molecules that inhibit ELG1-dependent DNA repair in human embryonic kidney (HEK293T) cells expressing luciferase-tagged ELG1 (AID 493107);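 note: cells co-treated with the DNA-damaging agent 5-fluorouridine alongside compound; series mostly up to about 46 µM; inhibitors lower the ELG1-luciferase luminescence signal; nearly all actives have a fitted effect of over 70% in size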
Sequence of ATPase family AAA domain-containing protein 5 (Homo sapiens) (Q96QE3 whole entry, looked up, the tested form may be a part): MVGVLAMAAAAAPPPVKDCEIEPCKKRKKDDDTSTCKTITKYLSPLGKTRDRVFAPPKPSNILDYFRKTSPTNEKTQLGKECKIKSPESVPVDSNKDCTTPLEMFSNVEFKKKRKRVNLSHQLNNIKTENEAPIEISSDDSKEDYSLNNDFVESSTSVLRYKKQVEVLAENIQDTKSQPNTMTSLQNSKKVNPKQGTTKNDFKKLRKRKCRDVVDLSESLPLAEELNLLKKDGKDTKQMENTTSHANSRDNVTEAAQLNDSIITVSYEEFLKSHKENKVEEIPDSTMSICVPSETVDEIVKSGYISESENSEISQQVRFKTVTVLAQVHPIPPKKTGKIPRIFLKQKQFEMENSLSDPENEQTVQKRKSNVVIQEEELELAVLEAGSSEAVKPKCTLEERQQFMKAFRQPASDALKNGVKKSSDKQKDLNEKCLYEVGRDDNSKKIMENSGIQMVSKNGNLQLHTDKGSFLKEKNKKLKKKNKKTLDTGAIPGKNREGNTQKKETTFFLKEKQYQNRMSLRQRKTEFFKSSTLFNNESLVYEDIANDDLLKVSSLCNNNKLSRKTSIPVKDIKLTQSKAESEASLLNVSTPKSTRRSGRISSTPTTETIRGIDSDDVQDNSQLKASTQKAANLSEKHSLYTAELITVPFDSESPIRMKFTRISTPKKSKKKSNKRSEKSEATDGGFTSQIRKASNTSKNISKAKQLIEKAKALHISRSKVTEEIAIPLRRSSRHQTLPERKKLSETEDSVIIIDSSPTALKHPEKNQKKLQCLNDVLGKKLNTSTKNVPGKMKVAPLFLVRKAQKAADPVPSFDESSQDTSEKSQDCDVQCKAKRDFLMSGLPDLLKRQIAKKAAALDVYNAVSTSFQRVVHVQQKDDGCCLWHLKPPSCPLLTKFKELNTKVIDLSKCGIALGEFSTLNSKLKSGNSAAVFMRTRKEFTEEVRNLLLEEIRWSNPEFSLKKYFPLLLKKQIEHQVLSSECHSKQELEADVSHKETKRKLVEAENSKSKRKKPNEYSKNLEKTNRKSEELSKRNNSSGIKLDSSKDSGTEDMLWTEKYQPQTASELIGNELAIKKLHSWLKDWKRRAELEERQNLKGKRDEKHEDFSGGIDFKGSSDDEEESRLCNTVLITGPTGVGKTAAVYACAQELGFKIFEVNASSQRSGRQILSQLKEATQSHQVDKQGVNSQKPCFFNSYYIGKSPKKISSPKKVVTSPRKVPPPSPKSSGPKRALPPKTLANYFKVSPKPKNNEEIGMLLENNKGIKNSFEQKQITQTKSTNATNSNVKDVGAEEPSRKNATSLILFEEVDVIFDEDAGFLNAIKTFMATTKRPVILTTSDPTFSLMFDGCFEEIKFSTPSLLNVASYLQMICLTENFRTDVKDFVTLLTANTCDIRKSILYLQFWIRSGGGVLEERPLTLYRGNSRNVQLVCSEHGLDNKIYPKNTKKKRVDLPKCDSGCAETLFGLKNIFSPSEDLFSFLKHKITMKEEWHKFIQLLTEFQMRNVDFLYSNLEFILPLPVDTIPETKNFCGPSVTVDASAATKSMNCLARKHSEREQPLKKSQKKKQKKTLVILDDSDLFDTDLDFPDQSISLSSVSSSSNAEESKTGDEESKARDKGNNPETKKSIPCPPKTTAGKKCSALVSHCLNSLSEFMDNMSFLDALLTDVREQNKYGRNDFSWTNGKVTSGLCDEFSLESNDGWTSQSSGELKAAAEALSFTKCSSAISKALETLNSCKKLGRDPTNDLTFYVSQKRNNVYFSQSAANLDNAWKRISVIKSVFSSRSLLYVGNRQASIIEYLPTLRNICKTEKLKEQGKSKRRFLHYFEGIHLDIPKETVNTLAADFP
In short: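 Luminescence from ONE-Glo, developed 30 min at room temperature, served as read-out of ELG1-luciferase levels. Beforehand, reporter HEK293T cells received 5-fluorouridine plus test compound for 16 hr at 37 °C.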

[17] = Nrf2 qHTS screen for inhibitors: Validation (AID 493153; active = well fitted inhibition curve with a large enough effect in the main read-out, with a control signal flat, not every such curve was filed as active); settings: viability change: measured here: cytotoxicity max response
In short: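 Luminescence from an ARE-firefly luciferase reporter in A549 cells gives Nrf2 inhibition; an earlier CellTiter-Fluor fluorescent read flags cytotoxicity. Cells in 5% FBS OPTI-MEM received compound dilution series for 18-24 h at 37°C.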

[18] = biological target: ATP-dependent 6-phosphofructokinase (Trypanosoma brucei brucei) (UniProt O15648); assay: qHTS Assay to Find Inhibitors of T. brucei phosphofructokinase: hit validation (AID 492961);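 note: luminescence reports ADP formed as PFK phosphorylates fructose-6-phosphate with ATP; series mostly up to about 51 µM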
Sequence of ATP-dependent 6-phosphofructokinase (Trypanosoma brucei brucei) (O15648 whole entry, looked up): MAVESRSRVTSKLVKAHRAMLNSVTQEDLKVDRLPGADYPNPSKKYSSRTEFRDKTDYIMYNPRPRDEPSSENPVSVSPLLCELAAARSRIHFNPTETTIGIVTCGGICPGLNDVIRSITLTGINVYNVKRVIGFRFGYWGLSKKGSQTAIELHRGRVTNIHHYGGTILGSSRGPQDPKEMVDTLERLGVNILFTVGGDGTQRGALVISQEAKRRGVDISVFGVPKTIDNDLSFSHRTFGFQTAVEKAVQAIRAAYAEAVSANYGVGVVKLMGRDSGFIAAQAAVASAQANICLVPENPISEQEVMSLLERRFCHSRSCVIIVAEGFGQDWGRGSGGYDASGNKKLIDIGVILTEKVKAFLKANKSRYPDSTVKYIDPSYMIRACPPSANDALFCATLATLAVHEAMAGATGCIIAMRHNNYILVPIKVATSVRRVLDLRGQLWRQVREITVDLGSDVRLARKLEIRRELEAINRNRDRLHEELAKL
In short: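 Percent activity derived from corrected luminescence, normalized between 0x and 1x enzyme controls, then fitted to concentration-response curves. Conditions: 1.25 nM PFK, 0.1 mM ATP, 0.5 mM F6P, 45 min RT.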

[19] = biological target: ATP-dependent 6-phosphofructokinase (Trypanosoma brucei brucei) (UniProt O15648); assay: qHTS Validation Assay to Find Inhibitors of T. brucei phosphofructokinase (AID 485368)
In short: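 Compounds (up to 57 uM, titration series) were pinned into substrate buffer, then 1.25 nM PFK added; after 45 min at room temperature, ADP product was quantified by ADP-Glo luminescence and concentration-response curves fitted.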

[20] = biological target: Thyrotropin-releasing hormone receptor (Homo sapiens) (UniProt P34981); assay: qHTS for Small Molecule Agonists and Allosteric Enhancers of Human TRH Receptor: Validation Screen for Agonists (AID 493127;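 active = calcium activation more than 3 SD above the typical response in the agonist read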;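 note: intracellular calcium rise by fluo-8 fluorescence before TRH EC20 addition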); settings: TRH receptor agonist cell assay; at 2 µM; stronger effect = higher value
In short: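 Cells 2000/well, 10% FCS, 18 h 33.5C/5% CO2 → fluo-8 Ca dye, RT 30 min–1.5 h → FDSS baseline 10 × 1 s → compound added → 230 cycles (1 s/cycle) agonist mode. TRH controls.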

## CCCn1c(=O)[nH]c(=O)c2[nH]cnc21
[1]
  outcome: inactive
[2]
  outcome: inactive
[3]
  Potency: inactive
[4]
  Potency: inactive
[5]
  outcome: inactive
[6]
  outcome: inactive
[7]
  Potency: inactive
[8]
  Potency: inactive
[9]
  outcome: inactive
[10]
  outcome: inactive
[11]
  outcome: inactive
[12]
  Potency: inactive
[13]
  outcome: inactive
[14]
  Potency: inactive
[15]
  outcome: inactive
[16]
  Potency: inactive
[17]
  outcome: inactive
  viability change: 7.08%

## CCCCCCC[N+](CC)(CC)CCCCc1ccc(Cl)cc1
[18]
  outcome: inactive

## C[C@]12CC[C@@H]3c4ccc(O)cc4CC[C@H]3[C@@H]1CC[C@@H]2O
[1]
  outcome: inactive
[19]
  Potency: inactive
[3]
  Potency: inactive
[4]
  Potency: inactive
[5]
  outcome: inactive
[6]
  outcome: inactive
[7]
  Potency: inactive
[8]
  Potency: inactive
[9]
  outcome: inactive
[10]
  outcome: inactive
[11]
  outcome: inactive
[12]
  Potency: inactive
[13]
  outcome: inactive
[14]
  Potency: inactive
[18]
  outcome: inactive
[15]
  outcome: inactive
[16]
  Potency: inactive
[20]
  activation: 4.75% (inactive)
[17]
  outcome: inactive
  viability change: 1.87%

## CC1(C)CCC(NC(=O)[C@@H](N)CCC(=O)O)CC1
[1]
  outcome: inactive
[2]
  outcome: inactive
[19]
  Potency: inactive
[3]
  Potency: inactive
[4]
  Potency: inactive
[5]
  outcome: inactive
[6]
  outcome: inactive
[7]
  Potency: inactive
[8]
  Potency: inactive
[9]
  outcome: inactive
[10]
  outcome: inactive
[11]
  outcome: inactive
[12]
  Potency: inactive
[13]
  outcome: inactive
[14]
  Potency: inactive
[18]
  outcome: inactive
[15]
  outcome: inactive
[16]
  Potency: inactive
[20]
  activation: 0.125% (inactive)
[17]
  outcome: inactive
  viability change: 2.98%

## CCCC1O[C@@H]2C[C@H]3[C@@H]4CCC5=CC(=O)C=C[C@]5(C)[C@H]4[C@@H](O)C[C@]3(C)[C@]2(C(=O)CO)O1 (stereo not given in full)
[1]
  outcome: inactive
[5]
  outcome: inactive
[6]
  outcome: inactive
[7]
  Potency: inactive
[8]
  Potency: inactive
[9]
  outcome: inactive
[12]
  Potency: inactive
[13]
  outcome: inactive
[14]
  Potency: inactive
[15]
  outcome: inactive
[16]
  Potency: inactive
[17]
  outcome: inactive
  viability change: -3.74%

## COc1cc(-c2ccc(=O)[nH]n2)ccc1OC(F)F
[3]
  Potency: inactive
[4]
  Potency: inactive
[7]
  Potency: inactive
[10]
  outcome: inactive
[11]
  outcome: inactive
[20]
  activation: -0.438% (inactive)

## CN(C)C(=S)SC(=S)N(C)C
[18]
  outcome: inactive

## CC(C)C[C@H]1C(=O)N2CCC[C@H]2[C@]2(O)O[C@](NC(=O)[C@@H]3C=C4c5cccc6[nH]c(Br)c(c56)C[C@H]4N(C)C3)(C(C)C)C(=O)N12
[1]
  outcome: inactive
[2]
  outcome: inactive
[5]
  outcome: inactive
[6]
  outcome: inactive
[7]
  Potency: inactive
[9]
  outcome: inactive
[12]
  Potency: inactive

## C1CCc2nnnn2CC1
[1]
  outcome: inactive
[2]
  outcome: inactive
[3]
  Potency: inactive
[4]
  Potency: inactive
[5]
  outcome: inactive
[6]
  outcome: inactive
[7]
  Potency: inactive
[8]
  Potency: inactive
[9]
  outcome: inactive
[10]
  outcome: inactive
[11]
  outcome: inactive
[12]
  Potency: inactive
[13]
  outcome: inactive
[14]
  Potency: inactive
[15]
  outcome: inactive
[20]
  activation: -0.375% (inactive)
[17]
  outcome: inactive
  viability change: 4.51%
